Here are results for five compounds from PubChem BioAssay.

Test [1] in a line: small molecules captured by biotinylated probe aFSTL3 – biochemical, small-molecule microarray, fluorescence 635/667, stem cell growth factor project, primary screen (AID 1064).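 Further: measures binding of the biotinylated anti-FSTL3 antibody to printed compounds.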 To be noted: higher = more signal.
The nature of test [2]: binders from COS7 lysate, DM2A8 probe, primary screen, torsin A project, cell lysate, small-molecule microarray, fluorescence 635/667 (AID 1065). The conditions noted are these: higher = more signal, COS7 lysate expressing mutant human TOR1A.
Test [3] in a line: small molecules captured by biotinylated probe aFGF2 – biochemical, small-molecule microarray, fluorescence 635/667, stem cell growth factor project, primary screen (AID 1067).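 Further: measures binding of biotinylated aFGF2 protein to printed compounds on slides; z-score merges feature fluorescence and signal-to-noise across triplicate slides.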 The conditions noted are these: higher = more signal.
A short description of test [4]: small molecules captured by biotinylated probe aFGF10 – biochemical, small-molecule microarray, fluorescence 635/667, stem cell growth factor project, primary screen (AID 1071).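 Further: score merges 667 nm spot intensity and signal to noise from triplicate slides.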 To be noted: higher = more signal.
Test [5] addresses Neurogenic locus notch homolog protein 2 (Homo sapiens) (UniProt Q04721). The test can be described thus: small molecules binding Notch2 protein – biochemical, small-molecule microarray, 635 nm fluorescence, stem cell growth factors, primary screen (AID 1073). The conditions noted are these: higher = more signal.
The target in test [6] is Pro-neuregulin-1, membrane-bound isoform (Homo sapiens) (UniProt Q02297). The test can be described thus: small molecules binding neuregulin-1 protein – biochemical, small-molecule microarray, fluorescence 635/667, psychiatric disease protein project, primary screen (AID 1075).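 Further: score combines 667 nm spot fluorescence with signal to noise.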 The conditions noted are these: NRG1 binding, 635 nm fluorescence, higher = more signal.
The test system of test [7] is Neuregulin-1 EGF-like domain. Briefly: small molecules binding NRG1 EGF domain – biochemical, small-molecule microarray, 635 nm fluorescence, primary screen (AID 1081).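 Further: binding of the protein to compounds printed on small-molecule microarray slides.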 To be noted: higher = more signal.
The nature of test [8]: FRG1 expression reporter modulators in myotubes – cell-based, C2C12 myotubes, firefly/Renilla luciferase, luminescence, FRG1 inhibition for FSHD, primary screen (AID 1084). To be noted: FRG1 promoter luciferase, higher = more signal, called active from +8 up or from −8 down.
The nature of test [9]: small molecules captured by biotinylated probe aFST – biochemical, small-molecule microarray, fluorescence 635/667, stem cell growth factor project, primary screen (AID 1086).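 Further: score merges 667 nm fluorescence with signal-to-noise of each printed compound spot.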 To be noted: higher = more signal.
The nature of test [10]: binders of probe aHhip on microarray, primary screen, stem cell growth factor project, biochemical, small-molecule microarray, fluorescence 635/667 (AID 1087).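 Further: score merges spot fluorescence at 667nm with spot signal to noise ratio.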 To be noted: higher = more signal.
Test [11] has as its system PRMT1 (protein arginine N-methyltransferase 1). Briefly: small molecules binding arginine methyltransferase PRMT1 – biochemical, small-molecule microarray, 635 nm fluorescence, primary screen (AID 1088).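 Further: binding of Prmt1 protein to compounds spotted on small-molecule microarray slides.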 To be noted: higher = more signal.
The nature of test [12]: growth effects on S. cerevisiae YJM789 – YJM789 clinical isolate, OD600, 24 h, basal, primary screen (AID 1089).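 Further: growth of clinical yeast isolate S. cerevisiae YJM 789 seeded 1000 cells per well; test concentration not given here.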 To be noted: higher = more signal, called active from +8 up or from −8 down.
Test [13] can be described thus: S. pombe growth modifiers, basal conditions – strain 972, OD600, 24 h, no modulator, primary screen (AID 1090).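 Further: basal condition with compound alone and no growth modifier present; test concentration not given here.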 The conditions noted are these: S. pombe 972 growth, higher = more signal, called active from +8 up or from −8 down.
Test [14] in a line: budding yeast growth modifiers under rapamycin – strain BY4716, OD600, 96 h, primary screen (AID 1091). Further: test concentration not given here. The conditions noted are these: S. cerevisiae BY4716 + rapamycin, higher = more signal, called active from +8 up or from −8 down.
Test [15] addresses Torsin-1A-interacting protein 2 (Homo sapiens) (UniProt Q8NFQ8). Briefly: small molecules binding lysate-expressed LULL1 – cell lysate, human LULL1 lysate, 635/667 nm fluorescence, primary screen (AID 1092).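 Further: probe is lysate of COS7 cells overexpressing human LULL1; score merges per-feature 667 nm fluorescence with signal-to-noise.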 The conditions noted are these: small-molecule microarray, hLULL1 lysate binding, 635 nm fluorescence; higher = more signal.
A short description of test [16]: optical density change of DRC41 E. coli – strain DRC41, OD650, 24 h, E. coli filamentation project, primary screen (AID 1093).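 Further: MC1000 strain lacking acrAB efflux and sulA so SOS filamentation is blocked; test concentration not given here.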 The conditions noted are these: E. coli DRC41 growth, higher = more signal, called active from +8 up or from −8 down.
Test [17] in a line: probe aLefty2 binding to arrayed compounds – biochemical, biotinylated probe, 635/667 nm fluorescence, primary screen (AID 1094).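 Further: score merges spot fluorescence near 667 nm with spot signal-to-noise ratio.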 To be noted: small-molecule microarray, higher = more signal.
In test [18] the test system is Noggin (protein binding on small-molecule microarray). Briefly: small molecules binding Noggin protein – biochemical, 635/667 nm fluorescence, primary screen (AID 1095).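 Further: score merges 667 nm feature fluorescence with signal to noise over triplicate slides.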 The conditions noted are these: 635 nm fluorescence, higher = more signal.
Test [19] deals with Neurogenic locus notch homolog protein 3 (Homo sapiens) (UniProt Q9UM47). Briefly: small molecules binding NOTCH3 protein – biochemical, 635/667 nm fluorescence, primary screen (AID 1096). To be noted: small-molecule microarray, 635 nm fluorescence, higher = more signal.
Test [20] is described as follows: probe aEGFR binding to arrayed compounds – biochemical, biotinylated probe, 635/667 nm fluorescence, primary screen (AID 1097).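 Further: probe is a biotinylated anti-EGFR antibody binding compounds printed on slides; score combines fluorescence near 667 nm and signal to noise of each spot.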 The conditions noted are these: small-molecule microarray, higher = more signal.

The structures appear in SMILES notation. Activity calls are given as the source filed them.

Chain of Torsin-1A-interacting protein 2 (Homo sapiens) (Q8NFQ8 whole entry, looked up): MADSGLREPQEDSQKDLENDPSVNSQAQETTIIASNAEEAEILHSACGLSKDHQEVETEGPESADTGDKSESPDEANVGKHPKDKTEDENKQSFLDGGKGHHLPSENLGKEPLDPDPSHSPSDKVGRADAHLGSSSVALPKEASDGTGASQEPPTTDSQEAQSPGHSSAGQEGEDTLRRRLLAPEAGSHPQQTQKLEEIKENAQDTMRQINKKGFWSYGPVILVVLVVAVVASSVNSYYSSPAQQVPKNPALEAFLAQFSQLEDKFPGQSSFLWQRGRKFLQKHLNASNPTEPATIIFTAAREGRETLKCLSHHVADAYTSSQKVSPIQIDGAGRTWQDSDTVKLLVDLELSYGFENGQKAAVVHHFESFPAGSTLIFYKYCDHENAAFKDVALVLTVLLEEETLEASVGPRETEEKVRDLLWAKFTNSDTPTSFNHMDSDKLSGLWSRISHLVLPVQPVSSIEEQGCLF
Chain of Neurogenic locus notch homolog protein 2 (Homo sapiens) (Q04721 whole entry, looked up, canonical isoform): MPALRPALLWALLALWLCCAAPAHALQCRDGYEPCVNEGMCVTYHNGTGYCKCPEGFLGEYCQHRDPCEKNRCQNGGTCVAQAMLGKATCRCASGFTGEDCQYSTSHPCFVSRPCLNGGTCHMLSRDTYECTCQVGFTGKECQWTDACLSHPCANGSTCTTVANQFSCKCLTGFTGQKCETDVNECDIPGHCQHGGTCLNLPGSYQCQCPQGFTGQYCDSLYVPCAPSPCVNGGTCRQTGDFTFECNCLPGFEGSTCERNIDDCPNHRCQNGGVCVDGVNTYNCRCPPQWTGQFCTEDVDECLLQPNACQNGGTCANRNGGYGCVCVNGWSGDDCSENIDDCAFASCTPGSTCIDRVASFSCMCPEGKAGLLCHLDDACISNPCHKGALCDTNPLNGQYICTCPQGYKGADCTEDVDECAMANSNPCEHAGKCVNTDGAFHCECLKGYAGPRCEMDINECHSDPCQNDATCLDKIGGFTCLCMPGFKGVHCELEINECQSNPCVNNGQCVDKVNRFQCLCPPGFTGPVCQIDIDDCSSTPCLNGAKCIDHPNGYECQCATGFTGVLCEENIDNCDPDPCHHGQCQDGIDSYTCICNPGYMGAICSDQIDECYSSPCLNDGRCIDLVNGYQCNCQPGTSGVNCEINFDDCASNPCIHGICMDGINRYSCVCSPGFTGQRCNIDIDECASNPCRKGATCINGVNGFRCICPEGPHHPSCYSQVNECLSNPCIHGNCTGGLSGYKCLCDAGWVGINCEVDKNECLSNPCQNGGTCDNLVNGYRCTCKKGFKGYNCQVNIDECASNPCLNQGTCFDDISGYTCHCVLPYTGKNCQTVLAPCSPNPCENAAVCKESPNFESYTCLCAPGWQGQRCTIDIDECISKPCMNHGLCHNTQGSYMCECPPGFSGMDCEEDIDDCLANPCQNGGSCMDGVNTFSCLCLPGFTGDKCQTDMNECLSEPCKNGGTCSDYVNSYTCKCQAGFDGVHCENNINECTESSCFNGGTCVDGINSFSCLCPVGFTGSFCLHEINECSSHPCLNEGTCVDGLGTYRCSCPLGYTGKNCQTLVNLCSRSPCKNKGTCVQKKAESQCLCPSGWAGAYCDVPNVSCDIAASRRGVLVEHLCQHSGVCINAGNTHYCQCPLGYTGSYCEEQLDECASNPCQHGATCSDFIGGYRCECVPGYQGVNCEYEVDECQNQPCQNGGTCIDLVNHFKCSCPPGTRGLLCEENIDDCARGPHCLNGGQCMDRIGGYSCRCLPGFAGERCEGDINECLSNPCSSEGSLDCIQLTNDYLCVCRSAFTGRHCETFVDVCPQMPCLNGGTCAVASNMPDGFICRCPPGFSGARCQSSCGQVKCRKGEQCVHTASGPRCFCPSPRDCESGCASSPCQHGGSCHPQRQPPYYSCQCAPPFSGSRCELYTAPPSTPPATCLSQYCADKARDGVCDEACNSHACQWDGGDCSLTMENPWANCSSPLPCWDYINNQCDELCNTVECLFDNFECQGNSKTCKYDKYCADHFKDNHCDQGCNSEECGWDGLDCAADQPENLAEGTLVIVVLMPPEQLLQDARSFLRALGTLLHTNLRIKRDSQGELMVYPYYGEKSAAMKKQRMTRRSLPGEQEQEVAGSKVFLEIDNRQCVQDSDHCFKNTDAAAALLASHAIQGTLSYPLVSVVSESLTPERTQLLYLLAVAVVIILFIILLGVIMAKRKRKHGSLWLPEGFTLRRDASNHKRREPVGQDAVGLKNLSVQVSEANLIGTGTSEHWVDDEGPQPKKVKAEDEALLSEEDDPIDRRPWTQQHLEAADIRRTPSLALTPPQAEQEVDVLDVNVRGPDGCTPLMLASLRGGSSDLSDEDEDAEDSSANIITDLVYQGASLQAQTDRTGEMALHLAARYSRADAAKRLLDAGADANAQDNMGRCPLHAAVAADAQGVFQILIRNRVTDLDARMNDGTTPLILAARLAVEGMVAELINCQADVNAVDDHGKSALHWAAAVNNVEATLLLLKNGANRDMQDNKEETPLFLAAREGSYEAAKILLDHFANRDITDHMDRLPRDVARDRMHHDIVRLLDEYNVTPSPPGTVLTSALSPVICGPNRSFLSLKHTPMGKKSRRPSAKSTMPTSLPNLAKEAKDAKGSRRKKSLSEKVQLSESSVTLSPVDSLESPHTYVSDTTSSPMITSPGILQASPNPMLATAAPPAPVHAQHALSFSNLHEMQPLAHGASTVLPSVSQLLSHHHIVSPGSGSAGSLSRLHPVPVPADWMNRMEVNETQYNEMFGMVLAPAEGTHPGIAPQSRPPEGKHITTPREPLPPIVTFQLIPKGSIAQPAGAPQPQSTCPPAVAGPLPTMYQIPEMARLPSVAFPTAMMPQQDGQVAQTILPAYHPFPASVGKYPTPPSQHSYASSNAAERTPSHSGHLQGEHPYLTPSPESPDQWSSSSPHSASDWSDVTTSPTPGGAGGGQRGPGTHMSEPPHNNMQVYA
Chain of Pro-neuregulin-1, membrane-bound isoform (Homo sapiens) (Q02297 whole entry, looked up, the tested form may be a part, canonical isoform): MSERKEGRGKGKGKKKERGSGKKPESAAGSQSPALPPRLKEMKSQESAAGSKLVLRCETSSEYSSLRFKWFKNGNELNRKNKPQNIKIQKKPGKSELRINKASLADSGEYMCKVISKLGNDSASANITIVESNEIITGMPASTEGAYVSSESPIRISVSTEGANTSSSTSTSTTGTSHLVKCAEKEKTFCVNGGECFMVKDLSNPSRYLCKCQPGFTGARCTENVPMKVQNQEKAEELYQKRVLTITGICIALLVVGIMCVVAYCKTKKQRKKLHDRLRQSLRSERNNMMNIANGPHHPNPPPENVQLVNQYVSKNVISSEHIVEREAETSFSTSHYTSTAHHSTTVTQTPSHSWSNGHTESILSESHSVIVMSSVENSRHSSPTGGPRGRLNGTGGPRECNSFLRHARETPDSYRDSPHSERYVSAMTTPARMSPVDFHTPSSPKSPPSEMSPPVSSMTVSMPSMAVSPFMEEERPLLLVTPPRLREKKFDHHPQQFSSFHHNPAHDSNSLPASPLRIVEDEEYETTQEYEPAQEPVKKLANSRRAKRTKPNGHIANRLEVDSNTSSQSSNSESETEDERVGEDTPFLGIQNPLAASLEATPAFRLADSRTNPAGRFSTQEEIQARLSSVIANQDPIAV

Regarding `CCOC(=O)C[C@H]1[C@H](OC(=O)c2ccc(C(=O)c3ccccc3)cc2)[C@@H](NC(=O)Cc2ccc(OC)cc2)c2cc(OCCCO)ccc2N1C(=O)c1ccccc1`, the composite z-score is -0.045 in test [1]; 0.135 in test [2]; -0.107 in [3]; 0.172 in [4]; 0.227 in test [5]; -0.104 in test [6]. The composite z-score was 0.676 in test [7]; 0.518 in test [9]; -0.0994 in test [10]; 0.139 in test [11]; 1.19 in test [15]; 0.0759 in test [17]. Moreover, the composite z-score was 0.359 in test [18], -0.0979 in test [19] and -0.0219 in test [20]. For the same compound, the z-score in test [8] is -0.587 (inactive); in test [12], -0.12 (inactive); in test [13], 0.169 (inactive); in test [14], -0.378 (inactive); in test [16] it was -0.978 (inactive).

In the case of `O=C(NCC(F)(F)F)[C@@H]1c2ccccc2C(=O)N(Cc2cc(F)cc(C(F)(F)F)c2)[C@H]1c1ccc(CO)cc1`, the composite z-score in test [1] was 0.148; in test [2], -0.823; in test [3], -0.0996; in test [4] it was -0.762; in test [5], -1; in test [6], -0.381. For the same compound, the composite z-score in [7] is 1.06; in test [9], -0.317; in test [10], -0.218; in [11], -0.264; in test [15], 2.29; in test [17], -0.0998. The composite z-score is -1.08 in test [18], -1.13 in [19] and -0.278 in test [20]. Further, the z-score in test [8] was -0.0411 (inactive); in test [12] it was 0.0042 (inactive); in [13] it was -0.793 (inactive); in test [14] it was 0.29 (inactive); in test [16], 0.463 (inactive).

Regarding `C=C[C@@H](COC(C)=O)N(C(=O)OC(C)(C)C)S(=O)(=O)c1ccc(Br)cc1`, the composite z-score in test [1] was 0.0095; in test [2] it was 1.66; in test [3], -0.0005; in [4], 0.358; in test [5], 0.401; in [6], 0.33. The composite z-score was 1.01 in [7]; 0.157 in test [9]; 0.157 in test [10]; 0.832 in [11]; 0.519 in test [15]; 0.132 in [17]. The composite z-score in test [18] was 0.841; in test [19], 0.782; in [20], 0.0709. In addition, the z-score in test [8] is -3.97 (inactive); in test [12] it was -0.152 (inactive); in test [13] it was -1.54 (inactive); in [14], -0.666 (inactive); in test [16] it was 0.411 (inactive).

As for `COCCOC(=O)N1C(=O)[C@@]2(c3ccccc31)[C@H](C(=O)N1CCN(c3ncccn3)CC1)[C@H]1C(=O)O[C@H](c3ccccc3)[C@H](c3ccccc3)N1[C@@H]2c1ccc(O)cc1`, the composite z-score in [1] was 0.149; in test [2], 0.0128; in test [3], -0.0136; in test [4], 0.879; in test [5], 0.186; in test [6], 1.36. The composite z-score is 0.335 in test [7]; -0.0574 in [9]; 0.0523 in [10]; 1.55 in test [11]; 2.25 in [15]; -0.122 in test [17]. Besides, the figures for the composite z-score in [18], in test [19] and in test [20] were 0.161, 0.679 and -0.184, respectively. Moreover, the z-score in [8] was -0.79 (inactive); in test [12], 0.232 (inactive); in test [13], 1.07 (inactive); in test [14] it was 1.72 (inactive); in test [16] it was 1.48 (inactive).

On to `CCOC(=O)C[C@H]1[C@H](OC(=O)c2cc3ccccc3oc2=O)[C@@H](NC(=O)c2ccc(-c3ccccc3)cc2)c2cc(OCCCO)ccc2N1C(=O)c1ccc2ccccc2n1`, for which the composite z-score in test [1] was -0.494; in test [2], 0.804; in [3] it was -0.0563; in [4] it was 0.684; in [5] it was 0.652; in test [6], 0.751. For the same compound, the composite z-score in test [7] was 1.03; in test [9], 0.619; in [10], -0.0994; in test [11], 1.25; in [15], 1.92; in test [17], -0.084. Further, the values for the composite z-score in [18], in test [19] and in [20] were 0.873, 1.05 and -0.0531, respectively. Further, the z-score in test [8] is -0.185 (inactive); in [12], 0.443 (inactive); in test [13], 0.394 (inactive); in test [14], 1.14 (inactive); in test [16], -0.0642 (inactive).
